Assay outcomes: PubChem BioAssay, National Center for Advancing Translational Sciences (NCATS)
Shown are actives, neighbours in structure and some others; about 4.6% of the full set was active somewhere.
VACV mCherry inh: vaccinia inhibition (mCherry reporter). 310,000 compounds, 0.63% hits. Potency, µM (series often up to 36.5 µM), hits mostly inhibitors. Vaccinia virus mCherry reporter infection, fluorescence. AID 720579; calls by dose curve; tested in A549 cells; also: nearly all actives have a fitted effect of over 35% in size
LASV entry inh: Lassa virus entry inhibition; Lassa virus pseudotype entry inhibition, cell reporter; Potency, µM (doses to about 37.9 µM), usual class: inhibitors; 300,000 compounds, 1.2% hits; AID 540256; calls by dose curve; tested in HEK293 cells; also: nearly all actives have a fitted effect of over 50% in size
Vaccinia Venus: vaccinia inhibition (Venus reporter); Vaccinia virus Venus reporter expression, fluorescence; Potency, µM (titrated, usually from 36.5 µM), most hits filed as inhibitors; 330,000 compounds, 0.46% hits; AID 720580; calls by dose curve; tested in A549 cells; also: nearly all actives have a fitted effect of over 30% in size
HCV inhibitor: HCV inhibition. Potency, µM (highest dose often 41.8 µM), usual class: inhibitors. Huh7.5.1 HCVcc-Cre infection, luciferase reporter, 44 h. 340,000 compounds, 3.4% hits. AID 651820; active = well fitted inhibition curve with a large enough effect; inconclusive = small, poorly fitted or top-dose-only effect, or another doubt; inactive = no such curve, though single readings can be large or run the other way
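Luciferase read-out (15 sec integration) after a 15 min room-temperature substrate step quantifies HCVcc-Cre infection. Cells, 1,000 per well, had compound added 4 h post-plating, then virus at ~0.5 moi, and were cultured 44 h.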
Marburg entry inh: blocks Marburg virus binding to or entry into cells. Marburg virus pseudotyped entry inhibition, cell reporter. Potency, µM (highest dose often 37.8 µM), most hits filed as inhibitors. 300,000 compounds, 1.8% hits. AID 540276; calls by dose curve; tested in HEK293 cells
Hits are given with their value; [ ] = another dose, or the depositor's remark.

`CC(C)(C)NC(=O)C(c1ccc(F)cc1)N(Cc1cccs1)C(=O)c1ccc(CN2CCOCC2)o1` (stereo unspecified) gave VACV mCherry inh inactive, LASV entry inh inactive, Vaccinia Venus inactive, HCV inhibitor inactive and Marburg entry inh 2.8µM.
For O=c1c2c3c(sc2n2cnnc2n1Cc1ccccc1)CN(Cc1ccccc1)CC3 the results were VACV mCherry inh inactive, LASV entry inh inactive, Vaccinia Venus inactive, HCV inhibitor 7.9µM and Marburg entry inh inactive.
`C#CCn1c(C)cc(C)c(S(=O)(=O)c2ccccc2)c1=O` gave VACV mCherry inh inactive, LASV entry inh inactive, Vaccinia Venus inactive, HCV inhibitor inactive and Marburg entry inh inactive.
Screening Cc1[nH]c2ccccc2c1C(=O)CSc1nc2ccccc2c(=O)n1CCCN1CCOCC1 returned LASV entry inh inactive, Vaccinia Venus inactive, HCV inhibitor inconclusive and Marburg entry inh 11.2µM.
For O=C(c1ccccc1C(F)(F)F)N1CCOc2c(cc(-c3nc4ccccc4s3)cc2OC2CCOC2)C1 (stereo unspecified) the results were VACV mCherry inh inactive and Vaccinia Venus inconclusive.
Screening COc1ccc(Cl)cc1NC(=O)CSc1cn(CC(=O)N2CCCCC2)c2ccccc12 returned VACV mCherry inh inactive, LASV entry inh inactive and Vaccinia Venus inactive.
For COCCSc1nnc(NC(=O)CS(=O)(=O)c2ccc(C)cc2)s1 the results were VACV mCherry inh inactive, LASV entry inh inactive, Vaccinia Venus inactive, HCV inhibitor inactive and Marburg entry inh inactive.
`CCNC(=S)N/N=C/c1cccc(OCc2c(F)cccc2Cl)c1` gave VACV mCherry inh inactive, LASV entry inh 9.2µM, Vaccinia Venus inactive, HCV inhibitor inconclusive and Marburg entry inh inconclusive.
Screening CCN(CC)C(=O)c1sc(NC(=O)C(Sc2ccccc2)c2ccccc2)c(C(=O)OC(C)C)c1C (stereo unspecified) returned LASV entry inh inconclusive, Vaccinia Venus inconclusive, HCV inhibitor 10µM and Marburg entry inh inconclusive.
Screening COc1ccccc1/C=C1\C=Cc2ccccc21 returned VACV mCherry inh inactive and Vaccinia Venus inactive.
Screening CC(C)n1ncc2c(C(=O)N3CCN(Cc4ccc(Br)s4)CC3)cc(C3CC3)nc21 returned HCV inhibitor 10µM.
Screening CC1CN(c2ccc(Cl)cc2)c2nc3c(c(=O)n(CC(=O)O)c(=O)n3C)n2C1 (stereo unspecified) returned VACV mCherry inh inactive, LASV entry inh inactive, Vaccinia Venus inactive and Marburg entry inh inactive.
For CCN(CC(O)Cn1c2ccccc2c2ccccc21)S(=O)(=O)c1ccc(C)cc1 (stereo unspecified) the results were LASV entry inh inconclusive, HCV inhibitor 3.2µM and Marburg entry inh inconclusive.
`CC(C)N1C/C(=C/c2ccsc2)C(=O)/C(=C/c2ccsc2)C1` gave VACV mCherry inh inactive, LASV entry inh 4µM, Vaccinia Venus inactive, HCV inhibitor inconclusive and Marburg entry inh inconclusive.
Cc1cc(C(=O)NCc2nc(-c3ccccc3NC(=O)C3CCCO3)oc2C)nc(C)n1 (stereo unspecified) was read as VACV mCherry inh inactive and Vaccinia Venus inactive.
For OC(c1cc(-c2ccc(Cl)cc2)nc2ccccc12)C1CCCCN1 (stereo unspecified) the results were VACV mCherry inh inconclusive, Vaccinia Venus 14.1µM and HCV inhibitor inconclusive.
Screening O=C(Oc1c(CN2CCOCC2)cc(Cl)c2cccnc12)c1ccccc1Cl returned VACV mCherry inh 3.5µM, LASV entry inh inconclusive, Vaccinia Venus 5.6µM, HCV inhibitor inconclusive and Marburg entry inh inconclusive.
`CCN1C(=O)CC(CC(=O)N2CCCCC2c2nccs2)(c2ccccc2C)C1=O` (stereo unspecified) gave VACV mCherry inh inactive and Vaccinia Venus inactive.
For Fc1cccc(Cl)c1Cn1nnc2c(NCc3ccncc3)ncnc21 the results were VACV mCherry inh inactive, LASV entry inh inconclusive, Vaccinia Venus inactive, HCV inhibitor 10µM and Marburg entry inh inactive.
For O=C(Nc1ccc(S(=O)(=O)N2CCOCC2)cc1)c1ccc(S(=O)(=O)N2CCOCC2)cc1 the results were VACV mCherry inh inactive, LASV entry inh inactive, Vaccinia Venus inactive, HCV inhibitor inactive and Marburg entry inh inactive.
Screening CNc1ccccc1C(=O)OC(C)C(=O)Nc1ccc(Cl)cn1 (stereo unspecified) returned VACV mCherry inh inconclusive, LASV entry inh inactive, Vaccinia Venus 10µM, HCV inhibitor inconclusive and Marburg entry inh inactive.
For O=C(CN1CCOCC1)NN=Cc1ccc([N+](=O)[O-])o1 the results were VACV mCherry inh inactive and Vaccinia Venus inactive.
`Cc1ccc(CN2C[C@H](Sc3ccccn3)C[C@H]2C(=O)Nc2ccc3sc(C)nc3c2)s1` gave VACV mCherry inh inactive and Vaccinia Venus inconclusive.
Screening CCc1c(C2(O)CCCCC2)[nH]c2c(C(=O)OC)cc(Cl)cc12 returned VACV mCherry inh inactive, Vaccinia Venus inactive and HCV inhibitor inconclusive.
For COc1cc(CNc2ccc(S(N)(=O)=O)cc2)ccc1OCc1ccccc1F the results were HCV inhibitor 11µM.
`CS(=O)(=O)c1ccc(Cl)c(NC(=O)CCl)c1` gave VACV mCherry inh inconclusive, LASV entry inh 18µM, Vaccinia Venus inconclusive, HCV inhibitor inconclusive and Marburg entry inh inconclusive.
`O=C(NCC1Cc2cccc(-c3cnccn3)c2O1)C1COc2ccccc2O1` (stereo unspecified) gave VACV mCherry inh inactive and Vaccinia Venus inactive.
For Cc1ccc2oc(-c3ccc(C)c(NC(=O)/C=C/c4ccc(Cl)cc4)c3)nc2c1 the results were VACV mCherry inh inactive, LASV entry inh inactive, Vaccinia Venus inactive and Marburg entry inh inconclusive.
For Cc1cc(C)cc(N(CC(=O)Nc2c(C)cc(C)cc2C)S(=O)(=O)c2c(C)nn(C)c2C)c1 the results were VACV mCherry inh inactive, LASV entry inh inactive and Vaccinia Venus inactive.
`C=C(CO[C@@H]1C=C[C@@H](c2ccccc2)O[C@@H]1CO)c1ccccc1` gave Marburg entry inh inactive.
Screening CN1C/C(=C/c2cccnc2)C(=O)/C(=C/c2cccnc2)C1 returned VACV mCherry inh inconclusive, LASV entry inh inconclusive, Vaccinia Venus inconclusive, HCV inhibitor inconclusive and Marburg entry inh 1.8µM.
Screening Cc1cc(C)n(-c2ccc(C(=O)Nc3cccc(S(=O)(=O)N(C)C)c3)cc2)n1 returned VACV mCherry inh inactive, LASV entry inh inconclusive, Vaccinia Venus inactive, HCV inhibitor 5µM and Marburg entry inh inconclusive.
For CCC(=O)Nc1ccc(C)cc1-c1nc2ccccc2n(CC(=O)Nc2ccccc2Cl)c1=O the results were VACV mCherry inh inactive, LASV entry inh inactive, Vaccinia Venus inconclusive and Marburg entry inh inactive.
`O=C(c1ccc2c3c(cccc13)CC2)C1CCCN(Cc2cccnc2)C1` (stereo unspecified) gave VACV mCherry inh inactive, LASV entry inh inactive, Vaccinia Venus inactive, HCV inhibitor 22µM and Marburg entry inh inactive.
CC(=O)O[C@H]1C[C@@H]2CC[C@@H]3[C@H](CC[C@]4(C)C(=O)CC[C@@H]34)[C@@]2(C)C[C@@H]1OC(C)=O was read as VACV mCherry inh inactive, Vaccinia Venus inactive and HCV inhibitor inactive.
Cc1cccc(N2CCN(C(=O)c3c(C)nn(Cc4ccccc4Cl)c3C)CC2)c1C was read as LASV entry inh inconclusive, Vaccinia Venus inconclusive, HCV inhibitor 32µM and Marburg entry inh inconclusive.
Screening CCCCCc1ccc(OCCCC[n+]2ccc(C)cc2)c(CCCCC)c1 returned VACV mCherry inh inconclusive, LASV entry inh 4.47µM, Vaccinia Venus inconclusive, HCV inhibitor 6.31µM and Marburg entry inh inconclusive.
For O=C(Nc1ccc(S(=O)(=O)N2CCCC2)cc1)c1ccc(CN2CCOCC2)cc1 the results were VACV mCherry inh inactive, LASV entry inh inconclusive, Vaccinia Venus inactive, HCV inhibitor 6.31µM and Marburg entry inh inconclusive.
For COc1cc(Cl)c(CNC[C@H]2O[C@@H](n3cnc(C(N)=O)n3)[C@H](O)[C@@H]2O)c(Cl)c1O the results were VACV mCherry inh inactive, Vaccinia Venus inactive and HCV inhibitor inactive.
